Experimental data from PubChem BioAssay AID504444 (National Center for Advancing Translational Sciences (NCATS), 2011).
The whole screen tested about 360,000 compounds, of which about 7,500 (2.1%) were called active. Not shown: some 20% with an inconclusive outcome. The sample holds actives, similar compounds and a random draw of the others, so the mix is not that of the screen. Values without a mark were called inactive. Calls come from the whole dose curve; as a rule, active = well fitted inhibition curve with a large enough effect; inconclusive = small, poorly fitted or top-dose-only effect, or effect the other way; inactive = flat fitted curve, though single readings scatter.

Assay: Nrf2 qHTS screen for inhibitors; note: nearly all actives have a fitted effect of over 60% in size
Settings: A549 ARE-Fluc reporter, luciferase luminescence, 18-24 h; series mostly up to 46 µM; activity change, negative = inhibition: at the top concentration
Method in brief: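 A549 ARE_Fluc cells (5000/well, 5% FBS OPTI-MEM) pre-incubated 2 h, then treated with compounds 18-24 h at 37C/5% CO2 in concentration-response. CellTiter-Fluor viability read first; BugLite luciferase luminescence after 15 min at room temperature gives Nrf2 activity.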
% is set by controls: 0 for no effect and ±100 for the full control effect; potency is the fitted concentration of half-maximal effect.

Row | Compound | Potency | activity change, negative = inhibition
1 | Cn1nnnc1SCCCNCc1cccc(OCc2ccc(Cl)cc2)c1 | – | 16.4%
2 | O=C(Nc1ccn(CCCNCc2ccc3[nH]ccc3c2)c(=O)n1)OCc1ccccc1 | – | -1.64%
3 | COc1ccc(C(CNC(=O)c2cccc(S(=O)(=O)Nc3ccccc3Cl)c2)N2CCOCC2)cc1 (configuration not stated) | 18.4 µM (active) | –
4 | Cc1cc(C)cc(NS(=O)(=O)c2ccc(F)cc2)c1 | – | -8.67%
5 | COc1ccccc1Nc1nc(N)nc(N)c1S(=O)(=O)c1ccccc1 | – | 1.76%
6 | O=C(NCc1ccc2c(c1)OCO2)c1cc([N+](=O)[O-])ccc1N1CCOCC1 | – | 6.57%
7 | COc1ccc(CCNC(=O)CSc2nc3[nH]ncc3c(=O)n2-c2cccc(C(F)(F)F)c2)cc1OC | – | -14.3%
8 | O=S(=O)(Nc1ccc2nc(-c3cccc(Cl)c3)oc2c1)c1ccccc1 | – | -21.7%
9 | COc1ccc(N2C(=O)CS(=O)(=O)C23C(=O)N(Cc2ccc(C)cc2)c2ccccc23)cc1Cl (configuration not stated) | – | 21.7%
10 | COc1ccc(CCNc2cc(N3CCN(C(=O)c4ccccc4OC)CC3)ccc2[N+](=O)[O-])cc1OC | 5.8 µM (active) | –
11 | Cc1cc([N+](=O)[O-])c(=O)[nH]c1C | – | -28.4%
12 | COc1ccccc1-c1ccnc2[nH]n(-c3ccccc3)c(=O)c12 | – | -1.14%
13 | CCOc1ccc(NC(=O)CN2CCN(CC(=O)Nc3ccc(OC)cc3)CC2)cc1 | – | 17.4%
14 | CCc1cccc2c3c([nH]c12)C(CC)(CC(=O)O)OCC3 (configuration not stated) | 10.3 µM (active) | –
15 | Cc1ccc(SCC(=O)Nc2ccc3oc(-c4ccccc4C)nc3c2)cc1 | – | 22.1%
16 | COc1cc(CNCCN(C)C)ccc1OCc1c(F)cccc1Cl | – | -10.3%
17 | COc1ccc2[nH]c(C(=O)N3CCN(C)CC3)c(C)c2c1 | – | 21.1%
18 | O=C(c1ccc2c(c1)OCCO2)C1CCN(S(=O)(=O)c2cccc(F)c2)CC1 | 14.6 µM (active) | –
19 | Cc1ccc(-c2nn(C(C)(C)C)c3ncnc(N)c23)cc1 | 18.4 µM (active) | –
20 | COc1ccc(CCNC(=O)c2cnc3sc(N4CCCCCC4)nn3c2=O)cc1OC | – | -21.9%
21 | CN(C(=O)c1cccc(NC(=O)Cc2ccc(NC(=O)C3CCN(C(=O)C4CCCCC4)CC3)cc2)c1)C1CCC1 | – | 5.92%

Row | Compound | Potency | activity change, negative = inhibition
22 | O=C(N/N=C/c1ccc(OC(=O)c2ccccc2Cl)cc1)c1ccc(O)cc1 | – | 0.134%
23 | C=CC[C@H](CC(=O)OC(C)(C)C)C(=O)OC[C@H]1CCCN1C(=O)[C@H](CC=C)CC(=O)N(CCO)Cc1ccccc1 | – | 6.87%
24 | COC(=O)Cc1c(-c2[nH]c3ccccc3c2CC(=O)OC)[nH]c2ccccc12 | – | 5.69%
25 | CC(C)OCCCNc1ncnc2c1[nH]c1ccc(F)cc12 | 4.11 µM (active) | –
26 | CCN1CCc2nc3sc(C(=O)Nc4ccccc4OC(F)(F)F)c(N)c3cc2C1 | – | 4.26%
27 | COc1ccc(CNC(=O)C(NS(=O)(=O)c2cccc3nsnc23)C(C)C)cc1 (configuration not stated) | – | -4.3%
28 | Cc1cccc(C)c1NC(=S)N1CCCCCC1 | – | 7.37%
29 | CCCn1c(NCc2ccc(N(CC)CC)cc2)nc2ccccc21 | – | 1.93%
30 | COc1cc2c(-c3ccc4c(c3)OCO4)c(-c3ccsc3)oc(=O)c2cc1OC | – | -4.58%
31 | CCOC(=O)C1=CN(Cc2ccc(Br)cc2)S(=O)(=O)N(C)C1C (configuration not stated) | – | -21.3%
32 | CC(=O)c1cccc(Nc2ccc3cc(S(=O)(=O)N4CCC(C)CC4)ccc3n2)c1 | 20.6 µM (active) | –
33 | O=C(C(c1ccccc1)c1ccccc1)N1CCN(CC(O)COc2ccccc2)CC1 (configuration not stated) | – | -7.54%
34 | N#CCc1c[nH]c2ccc([N+](=O)[O-])cc12 | – | -9.51%
35 | O=C(CCS(=O)(=O)c1ccc2c(c1)NC(=O)CO2)Nc1cccc(C(F)(F)F)c1 | – | 2.09%
36 | COc1cc(C(=O)NNC(=O)c2ccc(S(=O)(=O)N3CCCCC3)cc2)cc(OC)c1OC | – | -3.74%
37 | CN(C)CCCN(C(=O)c1ccc(S(=O)(=O)N2CCCCCC2)cc1)c1nc2ccc(Br)cc2s1 | 25.9 µM (active) | –
38 | COc1ccc(C(=O)N(Cc2ccccc2)Cc2ccc(OC)c(COc3ccc(NC(C)=O)cc3)c2)c(O)c1 | – | 1.88%
39 | CC1CCCCC1NC(=O)/C(C#N)=C/C=C/c1ccccc1[N+](=O)[O-] (configuration not stated) | 16.4 µM (active) | –
40 | CCCN(CCC)CCCNC(=O)Cn1cc2c(n1)-c1c(oc(C(=O)N3CCCC3)c1C)CC2 | – | 3.36%
41 | CCCCNC(=O)CN1C(=O)NC(Cc2ccccc2)(Cc2ccccc2)C1=O | inactive | –
42 | COc1cc(/C=N/NC(=O)Nc2ccccc2)ccc1OCCOc1ccccc1C | 14.6 µM (active) | –

Row | Compound | Potency | activity change, negative = inhibition
43 | Cc1ccc(NC(=O)C2CC2)cc1S(=O)(=O)N1CCOCC1 | – | 3.69%
44 | CC(=O)c1ccc(OCC(O)CN2CCN(S(=O)(=O)c3cccc(Br)c3)CC2)cc1 (configuration not stated) | – | -24.4%
45 | CCN(CC)S(=O)(=O)c1ccc(Cl)c(NC(=O)c2ccncc2)c1 | – | -11.1%
46 | COc1cccc(NS(=O)(=O)c2ccc(-c3coc(C)n3)cc2)c1 | – | -27.9%
47 | O=C(CC(=O)c1cccnc1)c1ccccc1 | – | 3.55%
48 | Cc1ccc(C)n1NC(=O)c1ccc([N+](=O)[O-])cc1 | – | -6.57%
49 | COc1cccc(C(=O)Nc2ccc3oc(-c4ccc5ccccc5c4)nc3c2)c1 | – | -7.05%
50 | CC(=O)N1CCCc2cc(S(=O)(=O)N3CCCC(C(=O)N4CCN(c5cccc(Cl)c5)CC4)C3)ccc21 (configuration not stated) | 7.31 µM (active) | –
51 | CCCCCc1ccc(-c2cn(Cc3ccc4ccccc4c3)nn2)cc1 | – | 8.41%
52 | Cc1ccc(-c2nc3cccc(C)n3c2Nc2ccc3c(c2)OCCO3)cc1 | – | -3.89%
53 | COc1ccc(CNC(=O)CCc2c(C)nn(-c3ccc(N4CCCC4)nn3)c2C)cc1 | – | 11.6%
54 | CCN(C(=O)c1ccc(Br)cc1)c1ccccc1 | – | -12.2%
55 | COc1ccc(CN2C(=O)C(NC(=O)c3cccc(C)c3)(C(F)(F)F)N=C2c2ccccc2)cc1 (configuration not stated) | – | -6.01%
56 | COc1ccc(CNC(=O)CSCc2nc(-c3ccccc3F)oc2C)cc1 | – | -4.11%
57 | Cc1ccc(NC(=O)CCNC(=O)c2ccc([N+](=O)[O-])cc2)cc1S(=O)(=O)N1CCOCC1 | – | 3.63%
58 | CN(C)S(=O)(=O)c1ccc(Oc2ccc(S(=O)(=O)N(C)C)cc2)cc1 | 13 µM (active) | –
59 | Cc1ccc(C)c(N2CCN(C(=O)Cn3ncc4c(=O)oc5ccc(C)cc5c43)CC2)c1 | – | -1.2%
60 | CC(C)N(C(=O)CSc1nc(COc2ccccc2)nc2ccccc12)C(C)C | – | -10.9%
61 | Cc1onc(-c2c(Cl)cccc2Cl)c1C(=O)NNC(=O)c1c(-c2c(Cl)cccc2Cl)noc1C | – | -4.18%
62 | C=CCC[C@@H](Cc1ccc(F)cc1)C(=O)OC[C@H](Cc1c[nH]c2ccccc12)NC(=O)[C@@H](CC=C)CC(=O)N(CCO)Cc1ccccc1 | 20.6 µM (active) | –
